Assay outcomes: PubChem BioAssay, National Center for Advancing Translational Sciences (NCATS)
PI5P4K alpha inh: PI5P4K alpha (human) kinase inhibition. P48426. PI5P4Kalpha enzyme, ADP-Glo luminescence, 60 min; active compounds read low. max response, %. 1.2% of 330,000 active; active means max response of -50% or lower; inconclusive means between -30% and -50%; inactive means -30% or higher; further: value at the top dose of about 77 µM; on the % scale 0 is the no-effect control and ±100 the full control effect
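Single end-point luminescence (ADP-Glo) quantified ADP from PI5P4Kalpha turnover; ATP 5 microM final, 1 h at RT, 0.1% CHAPS and 0.28 mM EGTA in HEPES pH 7.4.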
JMJD2E inh: JMJD2E (human) inhibition; B2RXH2; JMJD2E catalytic domain, FDH-coupled NADH fluorescence (FDH is formaldehyde dehydrogenase); Potency, µM (top dose mostly 57.1 µM), inactives show at the top dose activity change, negative = inhibition, hits mostly inhibitors; 1.6% of 230,000 active; AID 2147; active means well fitted inhibition curve with a large enough effect, not every such curve was filed as active; inconclusive means small, poorly fitted or top-dose-only effect, or another doubt; inactive means no such curve, though single readings can be large or run the other way;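 further: potency means the concentration at half of the fitted maximal effect; 0% = wells with enzyme and -100% = buffer wells without enzyme; nearly all actives have a fitted effect of over 50% in size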
JMJD2A Tudor inh: inhibitors of human JMJD2A Tudor domain; AlphaScreen JMJD2A-Tudor / H3K4me3 peptide binding; Potency, µM (series often up to 114 µM), for inactives: at the highest dose activity change, negative = inhibition, actives largely listed as inhibitors; 4.4% of 390,000 active; AID 504339; further: potency means the concentration at half of the fitted maximal effect; on the % scale 0 is the no-effect control and ±100 the full control effect; nearly all actives have a fitted effect of over 50% in size
BAZ2B block: BAZ2B (human) inhibition; AID 504333; 4.4% of 360,000 active; Q9UIF8; Potency, µM (highest dose often 114 µM), for the others: top-dose activity change, negative = inhibition, usual class: inhibitors; AlphaScreen BAZ2B-H3K14Ac peptide displacement; further: potency means the concentration at half of the fitted maximal effect; on the % scale 0 is the no-effect control and ±100 the full control effect; nearly all actives have a fitted effect of over 60% in size
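AlphaScreen luminescence quantifies BAZ2B engagement of H3K14Ac peptide; the protein and biotinylated peptide are both at 50 nM final, buffer PBS pH 7.4 with 0.01% Tween-20, all steps at room temperature.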
HP1b chromo inh: HP1-beta chromodomain-methylated histone interaction inhibition; AlphaScreen HP1-beta / biotin-H3K9me3 peptide binding; 0.56% of 390,000 active; Potency, µM (top dose mostly 114 µM), without a hit: at the top dose activity change, negative = inhibition, usual class: inhibitors; P83916; further: potency means the concentration at half of the fitted maximal effect; nearly all actives have a fitted effect of over 70% in size
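AlphaScreen: HP1-beta (50 nM) preformed 30 min with biotin-H3(1-18)K9me3 peptide (50 nM) in PBS pH 7.4, 0.01% Tween-20. Compound added for 30 min at RT, then streptavidin donor/nickel chelate acceptor beads (10 ug/mL) for 30 min.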
L3MBTL1 inh: L3MBTL1 (human) inhibition; AlphaScreen L3MBTL1–H3K9me1 peptide binding; Potency, µM (highest dose often 57.1 µM), for the others: top-dose activity, negative = inhibition, most hits filed as inhibitors; 0.66% of 230,000 active; AID 485360; further: potency means the concentration at half of the fitted maximal effect; on the % scale 0 is the no-effect control and ±100 the full control effect; nearly all actives have a fitted effect of over 60% in size
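Displacement of a biotinylated histone H3(1-15) peptide monomethylated at Lys9 (75 nM) from L3MBTL1 (50 nM) was measured by AlphaScreen after a 30 min room-temperature compound incubation; cefsulodin titration served as intraplate control.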
Starred values were filed as active, the others as inactive; ? = inconclusive; · = no result shown; [ ] = remark or other dose. Rows were chosen to be rich in hits. Some 5.7% of all compounds tested hit in one or more screens of this group. Unless noted, the call rests on the fitted dose curve; in most records, active means well fitted inhibition curve with a large enough effect; inconclusive means small, poorly fitted or top-dose-only effect; inactive means no such curve, though single readings can be large or run the other way.

SMILES	PI5P4K alpha inh	JMJD2E inh	JMJD2A Tudor inh	BAZ2B block	HP1b chromo inh	L3MBTL1 inh
Cc1cc(C)n2nc(SCc3ccccc3)nc2n1	2.0	-4.8%	8.0%	0.6%	44.6%	12.2%
Cc1cc(OCC(=O)N(Cc2ccc(N(C)C)cc2)C2CCS(=O)(=O)C2)cc(C)c1Cl (stereo unspecified)	·	·	39.8µM*	10µM*	-25.2%	·
CCc1ccccc1N(C)C(=O)c1cn(-c2cccc(OC)c2)c(=O)c2ccccc12	·	·	-23.7%	-4.4%	2.9%	·
O=S(=O)(c1ccc2ccccc2c1)N1CCCCCC1	0.3	3.0%	-3.8%[11.4 µM]	-3.7%	114.8%	47.7%
O=C(/C=C\c1ccco1)NC(=S)Nc1ccccc1O	-53.0*	-15.4%	-11.8%[11.4 µM]	50.1µM*	-12.4%	-18.7%
CCCCC(=O)N/N=C/c1ccc(-c2ccc([N+](=O)[O-])cc2)o1	-5.4	-11.1%	-12.0%	-9.7%	3.1%	-9.2%
CCc1ccccc1NC(=O)COc1ccc(C(=S)N2CCCC2)cc1	3.4	-4.3%	70.8µM*	-20.5%	-6.8%	30.4%
Cc1ccccc1OCC(=O)OCC(=O)Nc1ncc(Cl)c(C)c1Cl	-18.9	·	?	56.2µM*	4.8%	?
C(=NN=C1c2ccccc2-c2ccccc21)c1ccc2c(c1)OCO2	27.7	·	20µM*	·	50.1µM*	·
CCc1ccc(-c2cc(C)no2)cc1S(=O)(=O)NCCCN1CCN(c2ccccc2)CC1	13.0	·	?	?	0.1%	·
Cc1nc2ccn(Cc3cccnc3)c(=O)c2cc1C(=O)Nc1ccc(F)cc1F	·	·	-8.3%	-3.7%	42.4%	·
COC(=O)NC(c1ccccc1)c1c[nH]c2ccccc12 (stereo unspecified)	·	11.9%	·	·	·	·
CCOC(=O)C1CCN(S(=O)(=O)c2ccc3[nH]c4c(c3c2)CCCC4)CC1	-1.3	·	22.4µM*	?	?	·
CC(C)C(=O)NC(c1ccccc1)c1cc([N+](=O)[O-])c2cccnc2c1O (stereo unspecified)	-15.2	?	?	5.62µM*	-9.1%	10µM*
COc1cc(C(=O)NCC(c2ccco2)N2CCc3ccccc32)cc(OC)c1OC (stereo unspecified)	-1.5	·	?	79.4µM*	-25.8%	-21.2%
O=C(N/N=C/c1cc([N+](=O)[O-])ccc1O)c1ccc(COc2ccc3c(c2)CCC3)o1	-56.1*	·	?	44.7µM*	?	·
Cc1ncc(N=Nc2ccccc2Cl)c(-c2ccccc2)n1	3.0	-5.0%	50.1µM*	11.2µM*	15.8µM*	?
CCC1C(=O)Nc2ccccc2N1C(=O)c1ccc(Cl)nc1 (stereo unspecified)	-0.4	-0.3%	100µM*	5.0%	20.7%	·
Cc1ccc2cccnc2c1N	1.5	3.8%	22.4µM*	?	-4.2%	-21.2%
Cc1ccccc1NC(=O)Cc1nnc(SCC(=O)NC2=NCCS2)n1C	7.1	·	25.1µM*	-1.5%	-7.9%	·
CCOC(=O)Cc1csc(NC(=O)NC2(C(F)(F)F)Oc3ccccc3O2)n1	·	?	-6.0%	?	13.5%	·
CN(C)CCCN(C(=O)c1ccc(C(=O)c2ccccc2)cc1)c1nc2cc3c(cc2s1)OCO3	-0.3	·	50.1µM*	44.7µM*	?	·
O=C(CSc1n[nH]c(-c2ccccc2)n1)N1CCN(c2ccccc2F)CC1	·	·	-16.2%	-2.2%	11.5%[57 µM]	·
Cc1ccc(C(=O)O)cc1NC(=S)NC(=O)c1ccc(COc2ccccc2)cc1	-2.0	·	?	50.1µM*	6.9%	·
COc1ccc2c(c1)[nH]c1c(=O)n(/N=C/c3ccc(OC)c(CN4CCCCC4)c3)cnc12	-2.9	7.1%	-24.3%	-4.9%	31.4%	1.8%
SMILES	PI5P4K alpha inh	JMJD2E inh	JMJD2A Tudor inh	BAZ2B block	HP1b chromo inh	L3MBTL1 inh
CC(C)(C)OC(=O)NCCCCCNC(=O)c1[nH]cnc1C(=O)Nc1ccon1	-2.3	·	-9.2%	56.2µM*	48.4%	-11.8%
CC(C)Cc1nn2c(=O)cc(COC(=O)c3cccc(NC(=O)CCc4ccccc4)c3)nc2s1	·	·	-6.3%	-12.2%	41.0%	·
CC(=O)NN1C(=O)/C(=C\c2ccccc2)SC1=S	-13.9	1.2%	-26.1%	-28.5%	25.3%	-3.8%
Cn1c(=O)c2[nH]c(N=Nc3ccc(N)cc3N)nc2n(C)c1=O	?	?	-19.6%	?	12.6%	-17.1%
Cc1ccc(/C=C2\SC(=S)N(C(Cc3ccccc3)C(=O)O)C2=O)cc1 (stereo unspecified)	11.2	-2.6%	?	?	-14.4%	-0.8%
CCCCSc1nc2sc3c(c2c(=O)n1-c1ccccc1C)CC(C)(C)OC3	·	·	-4.2%	-13.0%	20.1%	·
COC(=O)C1=C(O)/C(=C\c2cc(C)n(-c3ccccc3F)c2C)N=C1C	1.0	22.4µM*	-12.5%	56.2µM*	11.7%	·
COc1ccc(-n2cc(CNCc3cnc4ccccn34)c(-c3cccc(F)c3)n2)cc1	8.5	?	-22.6%[11.4 µM]	44.7µM*	-24.5%	-23.1%
C/C(=N\Nc1nncc2ccccc12)c1ccc(O)cc1	2.0	·	?	?	-4.4%	·
COc1ccc(C(NC(=O)C2CCN(CCCOc3ccccc3)CC2)c2cccs2)cc1 (stereo unspecified)	8.1	·	·	·	·	·
NCCc1nnc(SCC(=O)Nc2cccc(Cl)c2)o1	9.5	·	-22.2%	?	15.1%	·
Cc1ccccc1-n1c(-c2cccnc2)n[nH]c1=S	·	-3.0%	11.2µM*	-4.3%	38.2%	·
Cc1ccc(CNC(=O)Cn2c(=O)n(-c3ccc(C)cc3)c(=O)c3c2c2cc(C)ccc2n3C)cc1	·	·	-6.2%	-21.6%	11.3%	·
O=C(CSc1nnc(-c2ccc(Cl)cc2)o1)Nc1ccc(F)cc1	·	·	4.6%	-26.7%	48.4%	·
CCOC(=O)C1CCN(C(=O)c2nn(-c3ccc(OC)c(Cl)c3)c(=O)c3c2c2ccccc2n3C)CC1	·	·	-12.0%	·	35.1%	·
O=C1/C(=C/c2cccs2)CCC/C1=C\c1cccs1	13.9	·	?	5.62µM*	?	·
